# Measurements: publication PMC12136788
# Numbering of substitutions follows the chain as printed. Over roughly 5,800 sequences, “enrichment r” has its median near 0.68; the highest 2% begin near 11. The sample as a whole holds a higher share of the highest values than the screen did.
# T1: UNK ZnF1-6 (called full-length) (human, UniProt Q9C0B0 30-357)
# T1 sequence: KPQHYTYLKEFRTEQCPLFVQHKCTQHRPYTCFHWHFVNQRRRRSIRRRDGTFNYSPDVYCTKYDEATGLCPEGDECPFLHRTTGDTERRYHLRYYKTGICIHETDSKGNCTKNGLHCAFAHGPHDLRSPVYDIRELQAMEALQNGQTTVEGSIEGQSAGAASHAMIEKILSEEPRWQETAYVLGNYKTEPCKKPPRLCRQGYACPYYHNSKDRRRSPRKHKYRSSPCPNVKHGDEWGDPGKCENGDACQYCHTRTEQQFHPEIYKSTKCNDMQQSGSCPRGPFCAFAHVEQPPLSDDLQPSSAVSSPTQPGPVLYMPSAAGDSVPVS
# B1: chr4:65323451:65323552:-|3pUTR|ENSG00000145242|msi1|FALSE|unique (ssRNA)
# RNA: GGGAGUUCUACAGUCCGACGAUCAUCAAGAAAAAGUACAAUACAGGGUGUAUAUUUAUUUUUUGUGUUAUAAAGUUUACUUUUAGUUGCUCUUCUAGAGAUUAUUAGGUAAUAAAUGUGUAUAUACUGUAUAAUUUGCAAUAUCAACAGAGGAUUGAGCAUCA
# B2: chr15:100649042:100649144:+|3pUTR|ENSG00000183475|unk|FALSE|unique (ssRNA)
# RNA: GGGAGUUCUACAGUCCGACGAUCUACCUCUGCUUUUCUUUUGCUGUGCUCUUGUUUUUAACUUAUUUUUUUUUUAACAACUGUAGUACACUACCCUGAGACACUGCAUCUCGAUUUCUAUCUCUAGUUAGAGUUGUACUUUUACAACAGAGGAUUGAGCAUCA
# B3: chr2:99394746:99394872:+|CDS|ENSG00000158417|unk|FALSE|unique (ssRNA)
# RNA: GGGAGUUCUACAGUCCGACGAUCGAUGUGAGAAUUGAACGAGAUGCACAAGAAAUGGCUGAUAGUUUAGGAGUUAGAAUUUUUAGUGCAGAAAUUAUUUAUCAUUUAUUUGAUGCCUUUACAAAAUAUAGACAAGACUACAAGCAACAGAGGAUUGAGCAUCA
# B4: chrX:115010634:115010735:-|CDS|ENSG00000123496|msi1|FALSE|unique (ssRNA)
# RNA: GGGAGUUCUACAGUCCGACGAUCUGGAUCAUCAGAGAACAAGCCUAUCAGAUCCAGUUAUUUCACUUUUCAGCUUCAAAAUAUAGGUGAUGUAAACCAACAAACAACUUCAAAUUCAUUGUUUCUAGUUUAGGCCAUUUACAACAACAGAGGAUUGAGCAUCA
# B5: chr17:15565482:15566353:-|three_prime_utr|ENSG00000241322|control|control|control (ssRNA)
# RNA: GGGAGUUCUACAGUCCGACGAUCCACCCAAAGAAAAAGUCUUGGAAAAUCCCUAUGUCACCUGACCAAUUCCUCCUGACUGUUAGCGCCCUGCAGCACGCCCGUAAUUCCGGGGAAUUUGCCUAUCCCUGUAGGCCCCAAACACAACAGAGGAUUGAGCAUCA
# B6: chr16:58599380:58599482:-|5pUTR|ENSG00000125107|unk|FALSE|unique (ssRNA)
# RNA: GGGAGUUCUACAGUCCGACGAUCCAGAACAGAGUAAGACCCCUGGUAAAGAAGAACUGAAGAUAUUAUACAGAUACCAGAUAUAGCCUAAUUACAAAGAAAGCAUUAACCUGCCUCUGAGGUGACUAAAGGGGAAUAAUGGUGCAACAGAGGAUUGAGCAUCA
# B7: chr12:108645191:108645284:-|3pUTR|ENSG00000110880|msi1_unk|total|mutant (ssRNA)
# RNA: GGGAGUUCUACAGUCCGACGAUCUCUUUUUUUUUUUUUUUUUUUAAGCCAUGACAUCCCAGAAGAGGACAGUGAAUUACUCCCCGGUCGGCUCUUACCGAGUGGCCACCGUGUUCUGUCAAAACACUUGCUUCCAUUUUCAGACAACAGAGGAUUGAGCAUCA
# B8: chr8:23842113:23842214:-|3pUTR|ENSG00000159167|msi1|total|mutant (ssRNA)
# RNA: GGGAGUUCUACAGUCCGACGAUCACUUCCGACAUUUUUGUGCCAUUAUAUUUGCAUUAUGUAUUUAUAAUUUAAAUGAUAUUCCGGUUUUUGGCUGAGUACUGGAAUAAACAGUGAGCAUAUCUGGUAUAUGUCAUUAUUUAUCAACAGAGGAUUGAGCAUCA
# B9: chr1:202941098:202941199:-|3pUTR|ENSG00000159346|msi1_unk|total|mutant (ssRNA)
# RNA: GGGAGUUCUACAGUCCGACGAUCCCUCCCUUACCCCCAUCCUUAACUUUGUAUCCUGGCUUAUAACAGGCCAUCCAUUUUUGCCGCACACUUUUCAAAAACAAUUAUAUACCCUGGUCCCAUCUUUCCCGGGCCUGGAUCUGCCAACAGAGGAUUGAGCAUCA
# B10: chr9:74692981:74693082:+|3pUTR|ENSG00000198963|unk|total|mutant (ssRNA)
# RNA: GGGAGUUCUACAGUCCGACGAUCUUUUAUAUUACUUCCGAAUGUAACCGGUUUUUGUCCUUAUUUUAUGUCCUGUAAAUUAUCCGUUCAAUACUGUCCGCAUUCCCGGAUAAUGCACACAUGAUUUCUGAAUGUUUUCUGUAACAACAGAGGAUUGAGCAUCA
# B11: chr6:149889094:149889339:-|three_prime_utr|ENSG00000164520|control|control|control (ssRNA)
# RNA: GGGAGUUCUACAGUCCGACGAUCGGCAGCUCCCUUUAAAGGUCAAAAGCCUUCCCUGUGUGGGUGUCAGUGUGUGUGUGCGAUAGAAAAUUUGAUUGACUUCUCCGUGGGCUUCCUGUCUGGAGAGUCAGUGAUGGCUAUAAGCAACAGAGGAUUGAGCAUCA
# B12: ENSG00000198589:be:win_1801|CDS|ENSG00000198589|bound_else_gene|NA|bound_elsewhere_windowed (ssRNA)
# RNA: GGGAGUUCUACAGUCCGACGAUCACAGUCAACAUAUAUAACACCAUUCGGAGAGUUGGAACAGUGCUUCUCAUCAUGCACACGCUGAAGUACUACUACUGGGCAGUGAAUCCUCAGGAUCGAAGUGGUAUCACCCCAAAAGGACAACAGAGGAUUGAGCAUCA
# B13: chr21:18281039:18281221:-|CDS|ENSG00000154646|control|control|control (ssRNA)
# RNA: GGGAGUUCUACAGUCCGACGAUCACCUCUCCUCAAACAGUCCCUCGAUUAAUAGAUGAAAUUGUCAUAAACCCUCAUUACAAUAGGCGAAGAAAGGACAACGACAUUGCCAUGAUGCAUCUGGAAUUUAAAGUGAAUUACACACAACAGAGGAUUGAGCAUCA
# B14: chr5:52955293:52955406:+|3pUTR|ENSG00000213949|unk|total|mutant (ssRNA)
# RNA: GGGAGUUCUACAGUCCGACGAUCUACCAACCAGUGUGAGCUGACUUCAGCACACCACUGAGACAGAUUACACGACCGACAGACCGACCGACCGACCGACCGACCGACCGACCGACCGACCGACCGAUAUUGACCGAGAACAUGCAACAGAGGAUUGAGCAUCA
# B15: ENSG00000198589:be:win_6551|CDS|ENSG00000198589|bound_else_gene|NA|bound_elsewhere_windowed (ssRNA)
# RNA: GGGAGUUCUACAGUCCGACGAUCGACGUAUUUCAUUAGCUAGUCCACGUCAGCUUUUUAAGGCUUCUAAUAUGACCCAGCGAUGGCAACACAGAGAGAUAUCUAAUUUUGAGUACUUGAUGUUUCUCAACACGAUAGCAGGACCAACAGAGGAUUGAGCAUCA
# B16: chr11:74334375:74334476:-|3pUTR|ENSG00000165434|msi1|FALSE|unique (ssRNA)
# RNA: GGGAGUUCUACAGUCCGACGAUCUUUUUGUUUUAUUUUUAAAAUGUGUAAAACAUCUUUUGUUUUAUAUGCUUUUAAGAAUGUAGAUUGUAAUUUAGGAAAUGGCAUAUAUUCUGCAAAGUGGUAUAAUGUUGUAUAUAUGAACAACAGAGGAUUGAGCAUCA
# B17: chr5:52955293:52955406:+|3pUTR|ENSG00000213949|unk|FALSE|unique (ssRNA)
# RNA: GGGAGUUCUACAGUCCGACGAUCUACCAACCAGUGUGAGCUGACUUCAGCACACCACUGAGACAGAUUACACGAUAGACAGAUAGAUAGAUAGAUAGAUAGAUAGAUAGAUAGAUAGAUAGAUAGAUAUUGAUAGAGAACAUGCAACAGAGGAUUGAGCAUCA
# B18: chr16:57253408:57253449:+|3pUTR|ENSG00000102931|msi1_unk|FALSE|overlapping (ssRNA)
# RNA: GGGAGUUCUACAGUCCGACGAUCUGUGUGGUAGAUUACUUAUCAGAAAACAUAUAUGUCAUCUCUAGAACGAAGAAAAAGCAUAGUAGUUCAAUUCCCAGUGUGUCCCUUUGAUUUUUUUUUUUUAAUAGUAAAAAUAAGAAUCAACAGAGGAUUGAGCAUCA
# B19: chr2:206311781:206311882:+|3pUTR|ENSG00000204186|unk|total|mutant (ssRNA)
# RNA: GGGAGUUCUACAGUCCGACGAUCCCGUGUUCCGAGUCCUUUCAUUUUAAGAUUCAGAAACAGCCUUUGUCCAACAUUUUCUGCCGAAGAACUUCAUCUUAAUUUAUGUCACAAAAUAAUUCCGCACCGUAUACCGAAUUUUGUCAACAGAGGAUUGAGCAUCA
# B20: chr20:53567570:53567671:-|3pUTR|ENSG00000171940|unk|FALSE|unique (ssRNA)
# RNA: GGGAGUUCUACAGUCCGACGAUCUCACAAGCUGAGCCAUAUGUACAUAAUCUAGAUUUUGUUUUCAUAGUUUUGCACUUUUAUAGCCUAUUUUUGAAGAUUAACACAUUUGCAAGAUGAUUGACUCAAUCUUUGCCUAAUCCACAACAGAGGAUUGAGCAUCA
# B21: chr2:206311781:206311882:+|3pUTR|ENSG00000204186|unk|FALSE|unique (ssRNA)
# RNA: B19 RNA with C24U, C25A, C31U, C32A, C83U, C84A, C121U, C122A, C133U, C134A
# B22: chr14:103503186:103503248:+|CDS_3pUTR|ENSG00000075413|msi1_unk|FALSE|overlapping (ssRNA)
# RNA: GGGAGUUCUACAGUCCGACGAUCUGCUUCCAAAAUUGCCAAUGAGCUAAAGCUGUAACCCAGUGAUUAUGAUGUAAAUUAAGUAGCAAUUAAAGUGUUUUCCUGAACACUGAUGGAAAUGUAUAGAAUAAUAUUUAGGCAAUACAACAGAGGAUUGAGCAUCA
# B23: chr12:76029359:76029534:-|3pUTR|ENSG00000139289|msi1|FALSE|unique (ssRNA)
# RNA: GGGAGUUCUACAGUCCGACGAUCAGAAGUUUAAAAAGCUAAAAGUUAAAAAUGGUGUAAUUAUGAAAAUCUAACACUCAAGAUAGUUUCUAAAAGGAAAUCAGUAGUUAAGGAUACCUGAUUUCAAAAUAUUUAAAGCAUAACCAACAGAGGAUUGAGCAUCA
# B24: ENSG00000136451:be:win_1001|CDS|ENSG00000136451|bound_else_gene|NA|bound_elsewhere_windowed (ssRNA)
# RNA: GGGAGUUCUACAGUCCGACGAUCACCAAAAGCAGCAGCAGCAGCAGCAGCAGCAGCAGCAGCAGCAGCAACAACAACAACAACAACAUGUGACAAGCUGGCCAGGGAAGCAAGUAGAAACACUGAGACUGUGGGAAGAAGCUGCAACAGAGGAUUGAGCAUCA
# B25: chr12:98549714:98549829:+|3pUTR|ENSG00000120802|unk|FALSE|unique (ssRNA)
# RNA: GGGAGUUCUACAGUCCGACGAUCGAAGAUGUAUAUUUAGACCAGCACACAAUUUUGAUUUCAAUUAGCCUUAUUCUAAUAUUUAGCUUUUAGAUCUUUCAUACACAUUUUCACGUACUUUGCAAUUGAGACCAGAAAGACUUGCAACAGAGGAUUGAGCAUCA
# Biological target: T1, UNK ZnF1-6 (called full-length)
# Assay: nsRBNS (natural sequence RNA bind-n-seq); RBNS binding buffer (assumed for nsRBNS): 25 mM Tris pH 7.5, 150 mM KCl, 3 mM MgCl2, 0.01% Triton X-100, 500 ug/ml BSA, 20 U/ml SUPERase-In, 4 C; UNK is unkempt and MSI1 is Musashi-1; names of the RNAs are library labels; protein concentration not given here; high values mean tight binding
row,Binder,binding signal
1,B1,3.94 enrichment R
2,B2,5.29 enrichment R
3,B3,15.9 enrichment R
4,B4,0.759 enrichment R
5,B5,0.988 enrichment R
6,B6,0.956 enrichment R
7,B7,4.25 enrichment R
8,B8,0.575 enrichment R
9,B9,2.09 enrichment R
10,B10,0.468 enrichment R
11,B11,0.908 enrichment R
12,B12,0.542 enrichment R
13,B13,0.684 enrichment R
14,B14,0.427 enrichment R
15,B15,0.548 enrichment R
16,B16,3.22 enrichment R
17,B17,24.7 enrichment R
18,B18,1.9 enrichment R
19,B19,0.453 enrichment R
20,B20,3.86 enrichment R
21,B21,11.6 enrichment R
22,B22,11.1 enrichment R
23,B23,1.92 enrichment R
24,B24,0.905 enrichment R
25,B25,32.9 enrichment R
